TDP1 inh: inhibitors of human tyrosyl-DNA phosphodiesterase TDP1 | Q9NUW8 | recombinant TDP1, AlphaScreen DNA substrate cleavage | Potency, µM (titrated, usually from 130 µM), without a hit: at the top dose activity change, negative = inhibition, most hits filed as inhibitors | 350,000 compounds, 0.28% hits | AID 485290; also: % is scaled to controls: 0 for no effect and ±100 for the full control effect; nearly all actives have a fitted effect of over 40% in size
Target sequence (Q9NUW8 whole entry, looked up): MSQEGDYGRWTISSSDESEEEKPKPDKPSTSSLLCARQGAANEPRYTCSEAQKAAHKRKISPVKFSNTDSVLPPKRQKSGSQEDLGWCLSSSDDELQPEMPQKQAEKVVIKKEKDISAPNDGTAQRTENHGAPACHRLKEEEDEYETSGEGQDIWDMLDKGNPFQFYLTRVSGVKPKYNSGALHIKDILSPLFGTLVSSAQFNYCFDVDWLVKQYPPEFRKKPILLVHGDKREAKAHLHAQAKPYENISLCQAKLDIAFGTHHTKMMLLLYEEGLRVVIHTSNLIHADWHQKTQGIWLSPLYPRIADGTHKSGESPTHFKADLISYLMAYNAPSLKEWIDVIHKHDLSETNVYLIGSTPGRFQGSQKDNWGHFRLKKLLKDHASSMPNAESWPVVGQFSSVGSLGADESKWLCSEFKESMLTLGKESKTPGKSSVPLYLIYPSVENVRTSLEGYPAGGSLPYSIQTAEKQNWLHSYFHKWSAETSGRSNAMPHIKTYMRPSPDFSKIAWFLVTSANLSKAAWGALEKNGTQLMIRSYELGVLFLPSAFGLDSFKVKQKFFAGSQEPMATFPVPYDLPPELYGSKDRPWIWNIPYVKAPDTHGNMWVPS
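Recombinant E. coli-expressed Tdp1 (1 nM) preincubated with compound 15 min at RT, then 5'-biotin/3'-phosphotyrosine-FITC DNA substrate (15 nM) added for 5 min. AlphaScreen beads (10 ug/ml) added, 10 min RT; tyrosine-FITC cleavage read as signal loss.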
ClpP mod: qHTS Assay for Activators of ClpP; ATP-dependent Clp protease proteolytic subunit (Bacillus subtilis (strain 168)), P80244; purified B. subtilis ClpP, FRET peptide cleavage, 20 min; Potency, µM (series often up to 57.5 µM), inactives show at the top dose activity change, negative = active; 340,000 compounds, 1.9% hits; active = well fitted falling curve with a large enough effect; inconclusive = small, poorly fitted or top-dose-only effect; inactive = no such curve, though single readings can be large or run the other way; also: the source files actives as falling curves though it sought activators and does not explain the sign; nearly all actives have a fitted effect of over 65% in size
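Purified B. subtilis ClpP, 10 microg/mL final in Tris/HCl pH8 with KCl, BSA, glycerol and Tween-20, cleaved an Abz/nitrotyrosine-quenched decapeptide. Fluorescence (ex 320, em 430) was read at 0 and 20 min at room temperature. Delta was normalized to 5.8 microM ADEP and DMSO/no-enzyme controls.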
DT40 TDP1 CPT: growth inhibition of DT40 Tdp1-/-;hTDP1 cells with camptothecin (screen for TDP1 inhibitors); chicken DT40 Tdp1-/-;hTDP1 cells + 20 nM CPT, ATP luminescence, 48 h; 420,000 compounds, 12% hits; AID 686979; Potency, µM (titrated, usually from 46.2 µM), for inactives: at the highest dose activity change, negative = growth inhibition, most hits filed as inhibitors; also: % is scaled to controls: 0 for no effect and ±100 for the full control effect; nearly all actives have a fitted effect of over 55% in size
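Cell growth measured by CellTiter-Glo luminescence after a minimum 48 h, 37 C compound exposure with 20 nM CPT in Tdp1-knockout DT40 cells stably expressing hTDP1, seeded 400/well; qHTS titration format.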
DT40 TDP1 no CPT: qHTS for Inhibitors of human tyrosyl-DNA phosphodiesterase 1 (TDP1): qHTS in cells in absence of CPT. 420,000 compounds, 15% hits. DT40 Tdp1-/- hTDP1 cells, no CPT, ATP luminescence, 48 h. Potency, µM (titrated, usually from 46.2 µM), without a hit: at the highest dose activity change, negative = growth inhibition, actives largely listed as inhibitors. AID 686978, 2013; also: % is scaled to controls: 0 for no effect and ±100 for the full control effect; nearly all actives have a fitted effect of over 55% in size
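Compound effects on proliferation are scored in DT40 Tdp1-/-;hTDP1 cells in the absence of CPT. ATP levels (CellTiter-Glo luminescence) are recorded after a ≥48 hr, 37 °C incubation.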
* = called active by the depositor; ? = inconclusive; nt = no result shown; [ ] = remark or other dose. Only some compounds are listed: those with a hit (about 17% of all), similar ones and a draw of the others. Unless noted, calls follow the shape of the dose curve; as a rule, active = well fitted curve in the direction sought with a large enough effect; inconclusive = small, poorly fitted or top-dose-only effect, or another doubt; inactive = no such curve, though single readings can be large; an effect the other way counts as inactive or inconclusive. Potency is read from the fitted curve at half-maximal effect.

SMILES	TDP1 inh	ClpP mod	DT40 TDP1 CPT	DT40 TDP1 no CPT
CCCc1nc2ccc(Cl)cn2c1Cc1ccsc1	nt	-18%	21µM*	13µM*
COC(=O)C1CCCCN1Cc1ccc2c(c1)CN(C(=O)c1cc(C)nc3cc(F)ccc13)CCO2 (stereo not given)	nt	nt	11%[9.04 µM]	?
CC(=O)N1CCC2(CCCN(Cc3cc(C(F)(F)F)cc(C(F)(F)F)c3)C2)CC1	nt	nt	-22%	?
N#Cc1c(-c2ccccc2)cc(-c2ccccc2)nc1SCC(O)CS(=O)(=O)Cc1ccc(Cl)cc1 (stereo not given)	1%[12.3 µM]	10µM*	8.2µM*	3.3µM*
O=C(Nc1ccccn1)c1cc(-c2cccnc2)nc2ccc(Br)cc12	0%	0%	?	?
O=C(COc1cccc(Cl)c1)Nc1ccc(N2CCOCC2)cc1	1%	4%	-22%	?
COCCNC(=O)c1sc2ncn(CC(=O)Nc3ccc(C)c(Cl)c3)c(=O)c2c1C	0%	0%	?	13µM*
O=C(Nc1ccc(F)c(Cl)c1)c1cc(C2CCCN(C(=O)c3cccs3)C2)on1 (stereo not given)	nt	-1%	?	?
COC(=O)C1C(C(=O)OC)C1(c1ccccc1)c1ccccc1 (stereo not given)	nt	-3%	-9%	-22%
CC1CCN(S(=O)(=O)c2ccc(NC(=O)CN3CCCC(C)C3)cc2)CC1 (stereo not given)	6%	0%	?	?
O=C(Nc1ccc(F)c(Cl)c1)N1CCC(CN2CCc3ccccc3C2)CC1	4%	-7%	?	?
Cc1cccc(Cn2c(C)c(C)c3cc(C(=O)NCc4ccco4)ccc32)c1	8%	-20%	16µM*	23µM*
Cc1ccc(C(=O)N2CCc3cc(CNS(=O)(=O)c4cccs4)ccc32)cc1	0%	-2%	15µM*	18µM*
CCCCCC(=O)Nc1ccc(N2CCOCC2)c(S(=O)(=O)Nc2ccc(OC)cc2)c1	nt	nt	-19%	-28%
CC(NC(=O)Cc1ccc(S(=O)(=O)N2CCOCC2)s1)c1ccc(Br)cc1 (stereo not given)	nt	-3%	?	?
O=C(CNC(=O)c1ccc(Br)o1)NCc1ccccc1Cl	4%	0%	11%	-3%
CC(C)(C)c1ccc(Oc2nc3ccccn3c(=O)c2/C=C(\C#N)c2nc3ccccc3s2)cc1	6%	4%	?	?
CCOc1ccc(NC(=O)CSc2nc(C)cc(C)n2)cc1	3%	-1%	?	?
O=C(Nc1ccccc1)N(Cc1ccccc1)CC(O)C(F)(F)F (stereo not given)	0%	28µM*	14%	13%
COc1ccc(NC(=O)c2cccc(Oc3ccc([N+](=O)[O-])cc3Cl)c2)cc1	3%	nt	5.8µM*	4.6µM*
CN1CCN(CCC(=O)Nc2ccc(Cl)cc2)CC1	2%	0%	12%	3%
O=C(NCc1ccco1)c1ccc2c(c1)N(Cc1c(F)cccc1Cl)C(=O)c1ccccc1S2	9%	-5%	?	16µM*
O=C(NCCC1CC1(Cl)Cl)Nc1ccccc1 (stereo not given)	1%	nt	12%	-23%
CC(C)CC(=O)N1CCN(C(=O)c2ccc(-c3ccccc3)cc2)CC1	4%	0%	?	23µM*
COc1cccc(NC(=S)NC2CC(C)CC(C)(C)C2)c1 (stereo not given)	nt	1%	21µM*	23µM*
SMILES	TDP1 inh	ClpP mod	DT40 TDP1 CPT	DT40 TDP1 no CPT
Cc1nc(NCCc2ccc(F)cc2)c2nnn(Cc3ccccc3)c2n1	nt	nt	0%	0%
CC(C)(C)c1ccc(C(=O)Nc2ccc(C(=O)NCc3cccnc3)cc2)cc1	1%	nt	2.6µM*	1.8µM*
CC(=O)CSc1ccc(C(=O)O)cn1	-5%	-3%	-30%	4%
Nc1ccc(N2CCN(c3cccc(Cl)c3)CC2)cc1	-4%	-7%	13µM*	15µM*
CN(c1ccccc1)S(=O)(=O)c1ccc(Cl)c(C(=O)OCC(=O)c2c(N)n(C)c(=O)n(C)c2=O)c1	nt	-6%	23µM*	?
COc1ccc(CCNC(=O)/C(C#N)=C/c2cccc(OCc3ccccc3)c2)cc1OC	1%	-7%	?	18µM*
CCCn1c2ccc(C)cc2c2nnc(SCCN3CCOCC3)nc21	nt	1%	?	16µM*
Cc1ccccc1-n1cc(-c2ccccc2)nc1SCC(=O)Nc1ccc(F)cc1	8%	0%	?	?
CCCc1cc(C(=O)Nc2cccc(-c3nn[nH]n3)c2)sc1C	nt	-2%	-5%	-3%
Cc1c(-n2cc(C(=O)O)c(=O)c3cc(F)c(N4CCCC(O)C4)c(F)c32)c(=O)n(-c2ccccc2)n1C (stereo not given)	5%	10µM*	-10%	-4%
COc1cccc(C(=O)Nc2ccc(-c3nc4ccccc4s3)cc2Cl)c1	-8%	4%	?	?
CN(C)S(=O)(=O)c1cccc(NC(=O)c2cccc(NS(=O)(=O)c3ccccc3)c2)c1	-9%	-6%	21µM*	?
Cc1sc2c(c1C)C(=O)NC(c1ccccc1F)N2 (stereo not given)	0%	nt	?	?
CNc1ccc(Br)cc(C(=O)/C=C/c2cccc(Cl)c2Cl)c1=O	-3%	0%	18µM*	16µM*
O=C(NCc1ccccc1)c1ccc2c(c1)nc1n2CCOC1	5%	1%	-12%	-5%
CCOc1ccccc1NC(=O)Cc1noc2ccc(C)cc12	4%	-2%	-12%	?
CC(=O)c1c(O)c(C)c(O)c2c1OC1=Cc3c(c(C)nn3C)C(=O)C12C (stereo not given)	nt	0%	16µM*	29µM*
O=C(NCCN1CCN(S(=O)(=O)c2ccc([N+](=O)[O-])cc2)CC1)C(=O)Nc1ccccc1	2%	28µM*	-14%	2%
COc1ccc(CCN(C)C(=O)C2CCN(C(=O)Nc3ccccc3)CC2)cc1OC	nt	nt	-1%	-6%
COc1ccc(CCNC(=O)c2ccc3c(c2)N(Cc2ccccc2C)C(=O)c2ccccc2S3)cc1OC	10%	-1%	3.3µM*	3.7µM*
COc1ccc(C)cc1-n1c(SCC(=O)NC2CC2)nc2ccccc2c1=O	2%	-1%	18µM*	?
NS(=O)(=O)c1cccc(NC(=O)COC(=O)CSCc2ccccc2)c1	0%	4%	-7%	0%
CCCN1C(=O)C(Cc2nc3ccccc3c(=O)n2-c2ccccc2)c2ccccc21 (stereo not given)	2%	-2%	-25%	?

Source: PubChem (National Center for Advancing Translational Sciences (NCATS))
